“And” between values parts separate entries of the source, which are not always exact repeats. Equal values may be shown once. About 4,000 (25%) of roughly 16,000 compounds were called active. Another 26% or so got no clear call; they are omitted. The call rests on the fitted dose curve; in most records, active means well fitted curve in the direction sought with a large enough effect; inconclusive means small, poorly fitted or top-dose-only effect, or effect the other way; inactive means no such curve, though single readings can be large or run the other way. These entries were drawn from the full list. The source holds several records for some structures; these can differ, active in one and inactive in another.
biological target: Cytochrome P450 2C9 (Homo sapiens) (UniProt P11712); assay: Cytochrome panel assay with activity outcomes; conditions: recombinant CYP, pro-luciferin dealkylation, luminescence, p450-cyp2c9; series mostly up to 57.1 µM; activity, negative = inhibition: at the top concentration
Sequence (P11712 whole entry, looked up): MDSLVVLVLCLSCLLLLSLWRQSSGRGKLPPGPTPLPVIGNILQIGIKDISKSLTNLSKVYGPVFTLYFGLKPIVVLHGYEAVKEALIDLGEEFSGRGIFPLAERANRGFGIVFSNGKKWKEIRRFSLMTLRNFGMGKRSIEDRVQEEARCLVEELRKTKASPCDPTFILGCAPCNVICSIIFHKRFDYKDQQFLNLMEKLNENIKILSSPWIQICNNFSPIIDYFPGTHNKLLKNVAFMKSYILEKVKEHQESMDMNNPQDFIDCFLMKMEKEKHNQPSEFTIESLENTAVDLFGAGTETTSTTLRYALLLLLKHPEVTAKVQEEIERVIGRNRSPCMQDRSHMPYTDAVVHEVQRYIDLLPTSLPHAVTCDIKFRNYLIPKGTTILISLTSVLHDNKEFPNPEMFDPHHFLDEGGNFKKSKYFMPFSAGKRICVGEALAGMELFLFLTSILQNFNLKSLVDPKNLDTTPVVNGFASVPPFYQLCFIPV
On the % scale 0 is the no-effect control and ±100 the full control effect.

Compound	activity, negative = inhibition	AC50
CCCCCCCC/C=C\CCCCCCCC(N)=O	-12.7% (inactive)	
COC(=O)[C@@H]1[C@@H](O)[C@@]2(O)c3c(OC)cc(OC)cc3O[C@@]2(c2ccc(OC)cc2)[C@H]1c1ccccc1	-21.1% [at 11.4 µM] (inactive)	
CC1=NN=C(c2ccc(N)cc2)c2cc3c(cc2C1)OCO3		inactive and 1.26 µM (active)
c1ccc(CCN2CCCCCC2)nc1	-1.38% [at 11.4 µM] (inactive)	
CC(C)(C)CC(=O)NC(=S)Nc1ccccc1C(F)(F)F		2.51 µM (active)
O=C(c1cc(-c2ccccc2)nc2ccccc12)N1CCC2(CC1)OCCO2		28.2 µM (active)
O=P(O)(O)c1ccccc1 (tested in a mixture with another compound)	0.15% [at 11.4 µM] (inactive)	
NCCP(=O)(O)O	4.14% [at 11.4 µM] (inactive)	
CC[C@H]1C(=O)OC[C@H]1Cc1cncn1C	-29.2% [at 11.4 µM] (inactive)	
CS(=N)(=O)CC[C@@H](N)C(=O)O (some centres not stated)	inactive	
N#CCCN	inactive	
O=[As](O)(O)c1ccc(N=Nc2ccc(O)cc2)cc1	-6.31% [at 11.4 µM] (inactive)	
CCc1ccc(CCN2CCCCC2)nc1	-14.9% [at 11.4 µM] (inactive)	
Oc1ccc2c3c1O[C@@H]1c4[nH]c5c(c4C[C@@]4(O)[C@@H](C2)N(CC2CC2)CC[C@]314)C[C@]1(O)[C@@H]2Cc3ccc(O)c4c3[C@@]1(CCN2CC1CC1)[C@H]5O4	12.7% (inactive)	
COc1ccc(C(=O)c2c(C)n(CCN3CCOCC3)c3cc(I)ccc23)cc1	-7.5% (inactive)	
Oc1ccc2c3c1O[C@H]1c4oc5ccccc5c4C[C@]4(O)[C@H](C2)N(CC2CC2)CC[C@@]314	inactive	
CC(C)CNCCc1ccccn1	-0.994% [at 11.4 µM] (inactive)	
[N-]=[N+]=NCC(=O)c1c[nH]c(=O)[nH]c1=O	-6.58% [at 11.4 µM] (inactive)	
O=C1CC[C@]2(O)[C@H]3Cc4ccc(O)c5c4[C@@]2(CCN3CC2CC2)[C@@H]1O5	24.4% [at 25.6 µM] (inactive)	
CC(C)c1ccc2c(c1)c(SC(C)(C)C)c(CC(C)(C)C(=O)O)n2Cc1ccc(Cl)cc1		6.31 µM (active)
CCCC[N+]1(C)[C@@H]2CC(OC(=O)[C@@H](CO)c3ccccc3)C[C@H]1[C@H]1O[C@H]12 (some centres not stated)	25.2% (inactive)	
O=C(Oc1ccc(S(=O)(=O)F)cc1F)c1ccccc1Cl	-12.2% [at 11.4 µM] (inactive)	
O=C(O)C[C@H]1NCc2cc3ccccc3nc21	-0.422% [at 11.4 µM] (inactive)	
O=C(Nc1ccc(Cl)cc1)Nc1nccs1		17.8 µM (active)
COc1cc2cc(c1Cl)N(C)C(=O)C[C@H](OC(=O)C(C)C)[C@]1(C)O[C@@H]1[C@@H](C)[C@H]1C[C@](O)(NC(=O)O1)[C@@H](OC)/C=C\C=C(\C)C2	8.76% [at 11.4 µM] (inactive)	
CC1=NN(c2ccc(S(=O)(=O)O)cc2C)C(=[OH+])[C@H]1N=Nc1cc(S(=O)(=O)O)ccc1C(=O)O.O.[Cr]	-5.47% [at 11.4 µM] (inactive)	

Compound	activity, negative = inhibition	AC50
CCCN[C@@H]1CCc2c(OC)cccc2[C@@H]1C	-3.13% (inactive)	
CN1[C@@H]2CC[C@H]1CC(NC(=O)c1nn(C)c3ccccc13)C2 (some centres not stated)	-3.75% (inactive)	
Nc1ccc(S(=O)(=O)c2ccc(NCN3C(=O)NC(=O)C(=O)C3=O)cc2)cc1	7.48% [at 11.4 µM] (inactive)	
CCOC(=O)C1=C(C)OC(N)=C(C#N)C12C(=O)N(C)c1ccccc12 (configuration not stated)	-11.1% (inactive)	
Cc1cc(C)c(C#N)c(SCC(=O)c2ccc(Cl)cc2Cl)n1		5.01 µM (active)
C[N+]1(C)CCN(c2ccccc2)CC1	15.2% (inactive)	
CC(=O)O[C@@H]1CN2CCC1CC2	23.8% (inactive)	
CC(C)C(=O)N1C2CCC1CC(O)(c1ccc(F)cc1)C2 (configuration not stated)	-8.36% (inactive)	
C[C@@H](N)Cn1ccc2cc(F)c(Cl)cc21		3.98 µM (active)
C=CCn1c(O)c(C(CC)=NC2CC2)c(=O)[nH]c1=O	inactive	
CC(C)C[C@H](NC(=O)N1CCCCCC1)C(=O)N[C@H](Cc1cn(C)c2ccccc12)C(=O)N[C@H](Cc1ccccn1)C(=O)O		6.31 µM (active)
N=C1c2ccccc2CN1NC(=O)c1ccc(Cl)cc1	-1.51% (inactive)	
CCCCCCCCC(=O)NCc1ccc(O)c(OC)c1		3.16 µM (active)
C/C(=N\OC(=O)NC(C)C)c1sc(-c2ccc(Cl)cc2)nc1C		7.08 µM (active)
CC(C)CN1CCC2(CC1)CCN(S(C)(=O)=O)CC2	-12.8% (inactive)	
CC1(C)CCC(C)(C)c2c1ccc(O)c2Cc1c(O)ccc2c1C(C)(C)CCC2(C)C	-17.2% [at 11.4 µM] (inactive)	
CC(=O)NCCc1c[nH]c2ccccc12	4.14% (inactive)	
CCN1C[C@]2(COC)CC[C@H](O)[C@@]34[C@@H]5C[C@H]6[C@@H](OC)[C@H]5[C@](O)(C[C@@H]6OC)[C@@](O)([C@@H](OC)[C@H]23)[C@@H]14	-3.36% [at 25.6 µM] (inactive)	
O=C(Oc1ccccc1)N1CCC2(CCN(Cc3nccs3)CC2)CC1	19.4% (inactive)	
CC(=O)c1ccc2c(c1)N(CCCN(C)C)c1ccccc1S2	20.6% [at 25.6 µM] (inactive)	
COc1ccc2c(c1O)-c1cccc3c1[C@H](C2)N(C)CC3	-7.79% (inactive)	
C[N+]1([O-])[C@H]2CC[C@H]1CC(OC(=O)[C@@H](CO)c1ccccc1)C2 (some centres not stated)	3.51% [at 11.4 µM] (inactive)	
CN1CCN(c2ncc3ncc(=O)n(C)c3n2)CC1	-1.78% (inactive)	
O=C(O)[C@H]1[O][Sb][O][C@@H](C(=O)O)C1O (some centres not stated)	14.9% [at 11.4 µM] (inactive)	
CCN1C[C@]2(C)CC[C@@H](O)[C@]34[C@@H]5CC6[C@@H](OC)C[C@@](O)([C@H]5[C@@H]6O)[C@@H](C[C@@H]23)[C@H]14	8.37% (inactive)	
C=C(C)[C@H]1CC[C@]2(C(=O)O)CC[C@]3(C)[C@@H](CC[C@H]4[C@@]5(C)CC[C@@H](O)C(C)(C)[C@@H]5CC[C@@]43C)[C@H]12	-9.3% [at 25.6 µM] (inactive)	

Compound	activity, negative = inhibition	AC50
CC1=CC(=O)C2=C(C)C[C@@H](O)[C@@H]3[C@@H](OC(=O)[C@H]3C)[C@H]12	-8.01% [at 25.6 µM] (inactive)	
CC(C)n1cnc2c(C(=O)N[C@H]3CN4CCC3CC4)cc(Cl)cc21		0.398 µM (active)
CC(C)NC(=O)N1CCC2(CC1)CCN(C(=O)Oc1ccccc1)CC2	inactive	
N[C@@H](CSC1c2ccccc2-c2ccccc21)C(=O)O	-21.1% [at 11.4 µM] (inactive)	
CCOP(=O)(OCC)C(NC(C)=O)C(Cl)(Cl)Cl (configuration not stated)	-14% (inactive)	
NCCc1c[nH]c2ccccc12	15.6% (inactive)	
O=C1Nc2ccc(I)cc2/C1=C/c1cc(Br)c(O)c(Br)c1		12.6 µM (active)
CC(C)(C)NC[C@H](O)c1ccccc1Cl	11.1% (inactive)	
C[C@@H]1O[C@H](O[C@@H]2CC[C@@]3(C=O)[C@H]4CC[C@@]5(C)[C@@H](C6=CC(=O)OC6)CC[C@@]5(O)[C@@H]4CC[C@]3(O)C2)C[C@H](O)[C@@H]1O	-13.8% [at 25.6 µM] (inactive)	
O=c1c2ccccc2nc(N2CCCC2)n1-c1ccc(Cl)cc1		14.1 µM (active)
N[C@@H](CCCCP(=O)(O)O)C(=O)O	5.13% (inactive)	
CC12CN3CC(C)(CN(C1)C31CCSCC1)C2=O	-7.66% (inactive)	
C=C1C(O)(c2ccccc2)C2CC[N+]1(C)CC2 (configuration not stated)	35.1% (inactive)	
CC(C)[C@@H]1CN[C@H](C(=O)O)[C@@H]1CC(=O)O	-12.5% (inactive)	
C/C=C1\C[C@H](C)[C@@](O)(CO)C(=O)OCC2=CCN3CC[C@@H](OC1=O)[C@@H]23	2.59% [at 25.6 µM] (inactive)	
CC(C)CN1CCC2(CC1)CCN(C(=O)Oc1ccccc1)CC2	-0.61% (inactive)	
CC1(C)[C@@H]2CC[C@]1(C)CN(CCC[N+](C)(C)C)C2	1.62% [at 11.4 µM] (inactive)	
Nc1ncnc2c1ncn2[C@@H]1O[C@@H](COP(=O)(O)CP(=O)(O)OP(=O)(O)O)[C@H](O)[C@@H]1O	-0.747% (inactive)	
CC(C)[C@]1(O)[C@@H](OC(=O)c2ccc[nH]2)[C@]2(O)[C@@]3(C)C[C@@]4(O)O[C@@]5([C@H](O)[C@@H](C)CC[C@]35O)[C@]2(O)[C@]41C	13.6% [at 11.4 µM] (inactive)	
CN1C(=O)CCS(=O)(=O)[C@@H]1c1ccc(Cl)cc1	8.83% [at 25.6 µM] (inactive)	
O=C(O)CS(=O)(=O)C(c1ccccc1)c1ccccc1	-12.7% [at 11.4 µM] (inactive)	
O=[N+]([O-])c1ccc(S(=O)(=O)Cc2ccccc2)c([N+](=O)[O-])c1		3.16 µM (active)
Cn1c[n+](C)cc1C(O)c1ccccc1 (configuration not stated)	-14.7% (inactive)	
CN1C(=O)COc2c(C(=O)N[C@@H]3CN4CCC3CC4)cc(Cl)cc21	-4.86% (inactive)	
O=P(O)(O)CCP(=O)(O)O	-4.93% [at 11.4 µM] (inactive)	

Source: PubChem BioAssay AID1851 (National Center for Advancing Translational Sciences (NCATS), 2009)
